Data on 73 compounds can be found in ChEMBL document CHEMBL4513216, “Probing the Open Global Health Chemical Diversity Library for Multistage-Active Starting Points for Next-Generation Antimalarials” (ACS Infect Dis, 2020).

Molecules are shown by their SMILES. The campaign covered roughly 69,000 compounds. About 8,600 (12%) showed an effect of 50% or more. What follows is part of a selection rich in strong results, with near analogues and random picks from the rest.

In this test the test system is Plasmodium berghei. As to the kind of experiment: Screen against P. berghei liver stage (PbLuc), transformed with Luciferase, at 10uM. The class given is functional, HepG2. Particulars: tested at 10 uM.
In the case of `Cc1cccc(N2CCOCC3(C2)CN(c2cnn(C)c2)C(=O)CO3)n1` (stereo not drawn), the INHIBITION is 44.4%.
The value for `c1csc(SCC2CN=C(N3CCOCC3)S2)c1` (stereo not drawn) was -12.9%; that for `CCCS(=O)(=O)N1CCC(c2ccc(OC)cc2)CC1` was 67.8%.
Next, `CC(C)c1n[nH]c(C(=O)NC(C)c2ccncc2)c1Br` (stereo not drawn): -9.76%; `O=C(N1CCCC1)N1CCO[C@H]2[C@@H](Oc3ccccn3)CC[C@@H]21`: 35.3%; `CN(C)C(=O)C1CN(Cc2ccsc2)Cc2ccnn2C1` (stereo not drawn): 52.6%.
As for `CCOC(=O)c1n[nH]cc1-c1cncn1CCn1nc(C)c(Cl)c1C`, the INHIBITION came to -39.4%.
Regarding `Cc1cnc(C(=O)N2CCCn3c(nc(CN(C)C)cc3=O)C2)cn1`, the INHIBITION is -10.3%.
Next, `Cc1csc(N2CCN(CC(=O)NCc3ccccn3)CC2C)n1` (stereo not drawn): -19.605%; `Cc1cnn(CC2CCCCN2C(=O)Cc2c(C)nn(C)c2C)c1` (stereo not drawn): 7.08%; `COc1ccc(-c2cc(N)ccn2)c(OC)c1OC`: 61.5%.
The value for `COc1ccc(CN2CC3(CCNCC3)CCC2=O)c(F)c1F` was 22.9%; that for `Cc1ccc(C(=O)NC2CCCN(CC(N)=O)C2)c(=O)[nH]1` (stereo not drawn) was 9.63%.
On to `CCOC1CCN(C(=O)c2ccc(-c3cccc(C)c3)[nH]c2=O)CC1`, for which the INHIBITION was -16%.
Regarding `CCc1cc(N(C)Cc2ccncn2)n2nc(C)c(C)c2n1`, the INHIBITION stood at 42.3%.
`Cc1cc(N(Cc2ccon2)S(C)(=O)=O)ccc1Br`: the INHIBITION amounted to -22.6%.
Next, `O=C1CCN(C(=O)c2ncoc2-c2ccco2)c2ncccc2N1`: 15.1%; `C[C@@H]1CN(Cc2ccccn2)C[C@]12CCN(Cc1cccnc1)C2=O`: -38.1%.
The value for `O=C(Cc1ccccc1F)N1CCN(C(=O)c2cccc(F)c2)CC1` was 27.6%.
Turning to `CCC(=O)N1CCC(Cc2ccccc2-c2ccccc2)(C(N)=O)C1` (stereo not drawn), the INHIBITION is given as 36.4%.
On to `O=C(C1CCC2(CCN(c3nncs3)CC2)CO1)N1CCCC1` (stereo not drawn), for which the INHIBITION amounted to 57.1%.
For `CC(=O)NCCNC(=O)c1nc(C2CC2)n(-c2ccccc2Cl)n1`, the INHIBITION stood at 8.46%.
The value for `OC(CN1CCN(Cc2ccccc2)CC1)C1CC1` (stereo not drawn) was -20.5%.
The value for `O=C(CC1CC1)N1CCCC2(CCC(=O)N2CC2CC2)CC1` (stereo not drawn) was 6.27%.
The value for `COC(=O)c1ccc(CN(C)C(=O)c2cnsn2)cc1` was 64.1%.
With `O=C1CCC2(CCN(Cc3ccc(F)cc3)CC2)N1CCN1CCCC1`, the INHIBITION is recorded as -22.1%.
Next, `CSc1ncnc(NCc2cccs2)c1C#N`: 10.6%.
Take `Cn1c(CN2CCOCC2)cc(=O)c(O)c1CN1CCCC1`: the INHIBITION was found to be 6.12%.
The value for `CCCn1nc2c(cc1=O)CN(CCCN1CCCC1=O)CC2` was 6.56%; that for `Cc1cccc(C(=O)N2CC[C@@H]3[C@H]2CCC(=O)N3c2ccccc2)n1` was 65.7%; that for `CCS(=O)(=O)N1CCC2(CC1)CN(c1ccsc1)C(=O)CO2` was 54.4%.
The value for `CC(C)Nc1cccc(CNC(=O)N2CCCC2)c1` was 24.2%; that for `COc1ccc(CN2CCSCC2)c(OC)c1` was 33.1%.
`Cc1noc(C)c1CC(=O)NCc1ccnc(OCC(F)(F)F)c1`: the INHIBITION is on record as -9.535%.
Next, `CCc1nc(N2CCCN(c3ncccn3)CC2)c2cnn(C)c2n1`: 33.3%; `CS(=O)(=O)N1CCC2(CC1)CC(CC(=O)NC1CC1)c1ccccc12` (stereo not drawn): 37%.
For the compound `COc1ccc(CN2C[C@@H]3C[C@H](C(=O)Nc4cccnc4)[C@H](C2)O3)cc1`, the INHIBITION was 28.7%.
With `CC(C)c1nc(CNCC2CCCN2c2cccnn2)cs1` (stereo not drawn), the INHIBITION came out at -16.8%.
As for `CCOC(=O)C1(NC(=O)CCNc2cc(C)ccc2OC)CCCCC1`, the INHIBITION stood at -7.77%.
Take `Cn1cc(CN2C[C@@H](NC(=O)c3cscn3)[C@H]3OCCC[C@H]32)cn1`: the INHIBITION was determined as -4.88%.
Next, `Fc1ccc2c(c1)C1(CCNCC1)CC2OCC1CC1` (stereo not drawn): -5.63%; `Cc1ccc(C)c(OC2CCN(C(=O)CNc3ccccc3Cl)CC2)c1`: 83.9%; `O=C(NCC1COCc2c(-c3cccnc3)nnn2C1)c1cccs1` (stereo not drawn): 43.2%.
Next, `Cc1c(C(=O)N2CCOCC2)nnn1-c1ccc2ncccc2c1`: -29.7%; `Cn1c(CN2CCN(c3cccnc3)CC2)cc2ccccc21`: 27.4%; `Cc1nnc(N2CCN(C(=O)NC3CC3)CC2)c(C(N)=O)c1C`: 56.5%.
On to `Cc1nc(C(=O)N2CCN(S(C)(=O)=O)CC2)c(-c2cccc(F)c2)s1`, for which the INHIBITION is listed as 17.7%.
Next, `CN(C)c1nc2c(c(N3CCC(O)CC3)n1)CN(CC(C)(C)C)CC2`: 22.4%.
In the case of `Cc1ccc(F)c(-n2nnc(C(=O)O)c2-c2ccncc2)c1`, the INHIBITION came out at 7.9%.
Next, `CC(Cn1cccn1)NC(=O)NCc1ccnc(OC2CCCC2)c1` (stereo not drawn): 23.5%; `COc1ccc(CN2CCNC(=O)CC2)cc1SC(F)(F)F`: 25.3%; `Cc1cnccc1NCCNC1CCN(CC(C)C)CC1`: -58.7%.
Next, `CC(C)NC(=O)c1cccc(Oc2ccc3nncn3n2)c1`: 2.84%; `CN1CCC(n2cc3nc(N)[nH]cc-3c2=O)CC1`: 43.3%.
Next, `COc1cc(N2C[C@H]3CCN(CCN4CCCC4)C[C@H]3C2)ncn1`: 52.6%; `CCc1ccc(C(=O)N2CC[C@H](Oc3cccnc3C)[C@@H](O)CC2)cc1`: 78.2%; `Cc1n[nH]cc1CNC(C)c1cccc(N2CCCC2=O)c1` (stereo not drawn): 0.643%.
Turning to `CC1N(c2cnn(C)c2)C(=O)COC12CCN(c1ncccn1)CC2` (stereo not drawn), the INHIBITION is reported as 58.3%.
Next, `COc1ccc(NC(C)=O)cc1S(=O)(=O)Nc1ccon1`: 35.7%; `CCn1ncc(CN2CCCC(n3c(=O)oc4ccccc43)C2)c1C` (stereo not drawn): 4.7%.
The value for `O=C(c1c2c(NCC3CC3)ncnc2n2ccccc12)N1CCOCC1` was 50.7%; that for `CN(C)C(=O)[C@@H]1CCO[C@@H]2CCN(Cc3ccccc3)C[C@@H]21` was -11.5%.
The value for `Cc1ccc2c(n1)N(CCN(C)C)CCN(C(=O)c1ccsc1)C2` was 40.4%; that for `Cc1ncc(CNCC(=O)NCC(F)(F)F)n1-c1ccccc1` was 41.5%.
For the compound `CCN(CC)C1CCN(C(=O)c2cc3cc(C)cc(C)c3nc2C)CC1`, the INHIBITION is reported as 1.05%.
The value for `O=C1NC(c2cnc(C3CCC3)s2)Nc2ccccc21` (stereo not drawn) was -90.1%; that for `Cc1cc(CN2CC[C@H]3C[C@H](C)O[C@@H]3C2)no1` was 34.1%.
Consider `c1cnn(Cc2ccc(CN3CCC4(CCNCC4)C3)cc2)c1`, for which the INHIBITION was determined as 60.3%.
As for `CC1CCN(c2ncc(-c3ccccc3F)c(-c3nccn3C)n2)CC1`, the INHIBITION is recorded as 72.05%.
The value for `CC(C)CC(=O)N1CC(=O)N(CCc2ccccc2)CC(O)C1` (stereo not drawn) was 0.284%; that for `CNC(=O)N1C[C@@H]2C[C@H](C(=O)Nc3cccnc3)[C@H](C1)O2` was 54.4%.
As to `Cc1cc(C)n(-c2cncc(NCCNC(=O)C(C)C)n2)n1`, the INHIBITION turned out to be -23.5%.
Next, `CCc1noc(CN2CCN(CCO)CC2)n1`: 15.8%.
